# Values joined by “and” are separate entries in the source; they are usually repeats but may differ in a detail not shown here. Equal entries are not always repeated. Results filed as inconclusive are left out. Entries that show only a call come without a potency. Active and inactive are the calls of the source. Calls come from the whole dose curve; as a rule, active = well fitted curve in the direction sought with a large enough effect; inconclusive = small, poorly fitted or top-dose-only effect, or another doubt; inactive = no such curve, though single readings can be large; an effect the other way counts as inactive or inconclusive.
# How the values were obtained:
# [1] = qHTS Screen of the MIPE 4.0 Collection Against Ewings Sarcoma (TC32) (AID 1259256); details: TC32 Ewing sarcoma viability, CellTiter-Glo, 48 h; series mostly up to 45.8 µM; note: nearly all actives have a fitted effect of over 45% in size
# How it was run: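 Compound titrations go onto adherent log-phase cells 4 h after seeding, incubate 48 h at 37C, then CellTiter-Glo luminescence reports viability relative to DMSO and cell-free controls.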
# [2] = P-glycoprotein substrates identified in KB-8-5-11 adenocarcinoma cell line, qHTS therapeutic library screen (AID 1346987); details: KB-8-5-11 (P-gp overexpressing) viability, CellTiter-Glo, 72 h; series mostly up to 44.5 µM; note: nearly all actives have a fitted effect of over 65% in size
# How it was run: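 In this qHTS, P-gp-rich KB-8-5-11 cells received library compounds across a concentration range. Viability was quantified by luminescence after 72 h at 37 degree C.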
# [3] = NS1 protein of Zika virus - qHTS assay to identify small molecule inhibitors in human HEK 293 cells (AID 1347053); details: HEK293 ZIKV MR766 infection, NS1 TR-FRET, 24 h; series mostly up to 46.1 µM; note: nearly all actives have a fitted effect of over 55% in size
# How it was run: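 In this cell-based screen, HEK 293 cultures received compound for one hour before Zika MR766 at MOI = 0.5. NS1 was quantified 24 hours later by TR-FRET, normalized to virus-free wells and infected wells.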
# [4] = qHTS of pediatric cancer cell lines to identify multiple opportunities for drug repurposing: Primary screen for TC32 cells (AID 1347089); details: TC32 Ewing sarcoma viability, CellTiter-Glo luminescence, 48 h; series mostly up to 45.8 µM; note: nearly all actives have a fitted effect of over 60% in size
# How it was run: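 In the primary qHTS, MIPE compounds were tested at 11 concentrations (0.78 nM to 46 µM) and NPC compounds at 8 (0.59 nM to 46 µM) on TC32 cells for 48 h. CellTiter-Glo luminescence gave viability.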
# [5] = qHTS of pediatric cancer cell lines to identify multiple opportunities for drug repurposing: Primary screen for DAOY cells (AID 1347090); details: DAOY medulloblastoma viability, CellTiter-Glo luminescence, 48 h; series mostly up to 46 µM; note: nearly all actives have a fitted effect of over 55% in size
# How it was run: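 Eight- or eleven-point concentration series, 48 h treatment at 37 degrees C in growth media; readout CellTiter-Glo luminescence. Potency and efficacy were taken from the concentration-response curves.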
# Potency is the fitted concentration of half-maximal effect.
SMILES,Potency [1],Potency [2],Potency [3],Potency [4],Potency [5]
NC(=O)c1ncn([C@@H]2O[C@H](CO)[C@@H](O)[C@@H]2O)c1N,inactive,inactive,inactive,inactive,inactive
CC(C)C[C@H](NC(=O)[C@@H](NC(=O)c1cccc(-c2ccccc2)n1)[C@@H](C)O)B(O)O,0.0662 µM (active),833 nM (active) and 820 nM (active),0.132 µM (active),0.466 µM (active),0.059 µM (active)
CCS(=O)(=O)Nc1ccc2[nH]c(O)c(C(=Nc3ccc(CN4CCCCC4)cc3)c3ccccc3)c2c1,0.0833 µM (active),inactive,18.7 µM (active),0.131 µM (active),7.43 µM (active)
CN(C)CC[C@H](c1ccc(Cl)cc1)c1ccccn1,inactive,inactive,inactive,inactive,23.5 µM (active)
N#Cc1cc(NC(=O)Nc2nnc(-c3ccncc3)s2)ccc1-c1cn[nH]c1,inactive,inactive,inactive,inactive,inactive
COc1ccc([C@@H]2CNC(=O)C2)cc1OC1CCCC1,1.87 µM (active),inactive,inactive,inactive,3.72 µM (active)
CCCc1nc(C(C)(C)O)c(C(=O)O)n1Cc1ccc(-c2ccccc2-c2nn[nH]n2)cc1,inactive,inactive,inactive,inactive,inactive
Cc1ncc(-c2ccnc(Nc3ccc(S(C)(=O)=O)cc3)n2)n1C(C)C,4.18 µM (active),7.43 µM (active) and 13 µM (active),4.69 µM (active),13.1 µM (active),4.69 µM (active)
CCc1c(O)cc(O)c(C(=O)c2ccc(OCCN3CCOCC3)c(OC)c2)c1CC(=O)N(CCOC)CCOC,0.526 µM (active),inactive,inactive,2.94 µM (active),14.8 µM (active)
O=C(C[C@@H]1CC=CCCC(=O)O[C@H](c2ccccc2)CNC1=O)NCc1ccc(Cl)cc1,inactive,inactive,inactive,inactive,inactive
O=C(NC1CC1)c1cccc(-c2ccc3c(NC(=O)C4CC4)n[nH]c3c2)c1,1.32 µM (active),inactive,inactive,9.3 µM (active),1.18 µM (active)
Cn1cnc2c(F)c(Nc3ccc(Br)cc3F)c(C(=O)NOCCO)cc21,inactive,inactive,inactive,inactive,inactive
COC(=O)[C@@H]1[C@H]2C[C@@H]3c4[nH]c5ccccc5c4CCN3C[C@@H]2CC[C@@H]1O,inactive,inactive,inactive,inactive,inactive
CN(C)c1ccc2cc(C(=O)N[C@@H](CCCN=C(N)CCl)C(=O)NCc3ccccc3)ccc2c1,7.43 µM (active),inactive,inactive,inactive,7.43 µM (active)
Nc1cccc2c1C(=O)N(C1CCC(=O)NC1=O)C2=O (stereo not given),0.0042 µM (active),inactive,inactive,inactive,inactive
NC[C@H]1O[C@H](O[C@H]2[C@@H](O)[C@@H](O[C@H]3O[C@H](CO)[C@@H](O)[C@H](N)[C@@H]3O)[C@H](N)C[C@@H]2N)[C@H](N)C[C@H]1O,inactive,inactive,inactive,inactive,inactive
CC[C@H](CC[C@@H](C)[C@H]1CC[C@H]2[C@@H]3CC=C4C[C@@H](O)CC[C@]4(C)[C@@H]3CC[C@]12C)C(C)C,inactive,inactive,inactive,inactive,inactive
OCCNC1CCCc2c1[nH]c1ccc(-c3ccccc3)cc21 (stereo not given),18.7 µM (active),6.51 µM (active),20.9 µM (active),inactive,inactive
OC[C@H]1OC(O)C[C@@H](O)[C@H]1O (stereo not given in full),inactive,inactive,inactive,inactive,inactive
O=C(C=CC#Cc1cccc(NS(=O)(=O)c2ccccc2)c1)NO,0.833 µM (active),4.69 µM (active),13.2 µM (active),7.39 µM (active),2.96 µM (active)
CC(=O)OC[C@@H]1O[C@@H](n2ccc(=O)[nH]c2=O)[C@H](OC(C)=O)[C@H]1OC(C)=O,inactive,inactive,inactive,inactive,inactive
OCCN1C[C@H](O)[C@@H](O)[C@H](O)[C@@H]1CO,inactive,inactive,inactive,inactive,inactive
Cc1onc(-c2ccccc2)c1C(=O)N[C@@H]1C(=O)N2[C@@H](C(=O)O)C(C)(C)S[C@@H]12,inactive,inactive,inactive,inactive,inactive
Cc1cn([C@@H]2O[C@H](CO)[C@@H](O)[C@H]2F)c(=O)[nH]c1=O,inactive,inactive,inactive,inactive,inactive
C=C1C[C@@]2(O)O[C@@]3(C[C@H]2C(C)C)[C@H](C)CC[C@H]13,inactive,inactive,inactive,inactive,inactive
COc1cc([C@@H]2c3cc4c(cc3[C@H](O)[C@H]3COC(=O)[C@@H]23)OCO4)cc(OC)c1OC,0.0372 µM (active),0.418 µM (active),0.264 µM (active),0.739 µM (active),0.118 µM (active)

# Source: PubChem BioAssay (NCATS)
